PMC7826789 (International Journal of Molecular Sciences, 2021)

system: AKT1; settings: Compound Concentration (nM):1000
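Also: KINOMEscan scanMAX binding as percent activity remaining versus control; lower means stronger binding.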

Point of comparison: `COc1cc(/C=N/Nc2ncnc3[nH]ncc23)ccc1O` [GW578748X], “Percent Control” value 100%. Against it:
- Cl.O=C(Nc1ccc(Oc2ccc3[nH]c(NC(=O)c4ccco4)nc3c2)cc1)Nc1cc(C(F)(F)F)ccc1F [GW683134A] — the same, 100%
- O=C(Nc1n[nH]c2nc(-c3ccc(O)cc3)c(Br)cc12)C1CC1 [SB-725317] — the same, 100%
- COc1cc2ncnc(Nc3ccc4c(cnn4Cc4ccccc4)c3)c2cc1OC.Cl [GW282449A] — the same, 100%
- CN(C)CCNC(=O)Nc1ccc(N(C)c2ccnc(Nc3ccc(CS(C)(=O)=O)cc3)n2)cc1.Cl [GW830900A] — the same, 100%
- CC1=C(C(=O)Nc2ccc3[nH]ncc3c2)C(c2ccc(Cl)c(Cl)c2)CC(=O)N1 (stereo not shown) [GSK299115A] — the same, 100%
- COc1ccc(COc2ccc(Cc3cnc(N)nc3N)cc2OC)cc1 [GW632580X] — lower, 75%
- CCS(=O)(=O)c1ccc(OC)c(Nc2ncc(-c3cccc(F)c3)o2)c1 [GW621970X] — the same, 100%
- C/C(Nc1ccc(S(N)(=O)=O)cc1)=C1/C(=O)Nc2ccccc21 [GW335962X] — lower, 81%
- CN1CCN(C(=O)c2ccc(NC(=O)Nc3ccc(N(C)c4ccnc(Nc5ccc(CS(C)(=O)=O)cc5)n4)cc3)cc2)CC1.Cl [GW830263A] — the same, 100%
- CC1=C(C(=O)Nc2ccc3[nH]ncc3c2)C(c2ccc3ccccc3c2)CC(=O)N1 (stereo not shown) [GSK270822A] — lower, 17%
- COc1ccc2cc(-c3c(-c4ccncc4)nc(-c4ccc(S(C)(=O)=O)cc4C)n3C)ccc2c1 [SB-633825] — the same, 100%
- COc1ccccc1-c1cc(/C=C2\C(=O)Nc3ncc(Br)cc32)cc(Br)c1O [GW442130X] — lower, 93%
- NS(=O)(=O)c1ccc(N/N=C2\C(=O)Nc3ccc(C(=O)NCc4ccncc4)cc32)cc1 [GW300657X] — lower, 82%
- Cl.O=C(O[C@H]1CN[C@H](C#Cc2cc3ncnc(Nc4ccc5c(cnn5Cc5ccccc5)c4)c3s2)C1)N1CCOCC1 [GSK200398A] — lower, 92%
- Cl.O=S1CCN(Cc2ccc(-c3ccc4ncnc(Nc5ccc(OCc6ccccc6)c(F)c5)c4c3)o2)CC1 [GW576924A] — the same, 100%
- Cl.c1ccc(Cc2nc3ccc(Nc4ncnc5ccccc45)cc3[nH]2)cc1 [GR269666A] — lower, 93%
- COc1cccc(-c2c[nH]c3c(N/N=C/c4ccncc4)ncnc23)c1 [GW814408X] — the same, 100%
- Cl.O=C(Nc1ccc(Oc2ccc3[nH]c(NC(=O)c4ccccc4)nc3c2)cc1)Nc1cc(C(F)(F)F)ccc1F [GW709042A] — lower, 90%
- CCn1c(-c2nonc2N)nc2c(C#CC(C)(C)O)nc(OCCNC)cc21.Cl [GSK949675] — lower, 3.7%
- CN(C)c1cc2c(Nc3ccc4c(cnn4Cc4ccccc4)c3)ncnc2cn1 [GW282974X] — lower, 79%
- C[C@@H](Oc1cc(-n2cnc3ccc(OC4CCN(C)CC4)cc32)sc1C(N)=O)c1ccccc1Cl [GSK579289A] — the same, 100%
- CCc1ccc(Oc2nccc(-c3c(-c4ccc(F)cc4)ncn3C3CCNCC3)n2)cc1 [SB-242719] — lower, 88%
- NS(=O)(=O)c1ccc(N/N=C2\C(=O)Nc3ccc(-c4cnco4)cc32)cc1 [GW276655] — lower, 84%
- COc1cc(C)c(N(C)C(=O)CN(C)C)cc1Nc1nc(Nc2cccc(F)c2C(N)=O)c2cc[nH]c2n1 [GSK2219385] — lower, 98%
- COc1ccc2[nH]c3c4[nH]c5ccc(OC)cc5c4c4c(c3c2c1)C(=O)NC4=O [GW296115X] — lower, 72%
- COc1cc(C=NNc2ncnc3c2cnn3-c2ccccc2)ccc1O [GW513184X] — the same, 100%
- NS(=O)(=O)c1ccc(N/N=C2\C(=O)Nc3ccc(Cl)cc32)cc1 [GW280670X] — the same, 100%
- COc1cc(N2CCN(C(C)C)CC2)ccc1Nc1nc(Nc2ccc(F)cc2C(=O)NC[C@@H](O)CO)c2cc[nH]c2n1 [GSK1392956A] — lower, 83%
- Cc1cc(O)cc(C)c1/C=C/c1cncc(C(N)=O)c1 [GW435821X] — lower, 96%
- COC(=O)Nc1nc2ccc(Oc3ccc(NC(=O)Nc4cc(C(F)(F)F)ccc4F)cc3)cc2s1.Cl [GW693917A] — lower, 84%
- CC(C)COC(=O)c1ccc2c(c1)/C(=C/Nc1ccc(S(N)(=O)=O)cc1)C(=O)N2 [GW416981X] — the same, 100%
- CCS(=O)(=O)c1ccc(OC)c(Nc2ncc(-c3cccc(OC)c3)o2)c1 [GW580509X] — the same, 100%
- COc1cccc(-n2ncc3c(N/N=C/c4ccncc4)ncnc32)c1 [GW784752X] — the same, 100%
- COc1ccc2c(-c3ccnc(Nc4cccc(OC(F)(F)F)c4)n3)cnn2n1 [GW810372X] — the same, 100%
- O=C1Nc2ccc(C(=O)c3ccco3)cc2C1=Cc1cc(Cl)c(O)c(Cl)c1 [GW406108X] — the same, 100%
- NS(=O)(=O)c1ccc(Nc2ncc(-c3ccccc3)o2)cc1 [GW572399X] — the same, 100%
- COc1cc2ncn(-c3cc(O[C@H](C)c4ccccc4Cl)c(C(N)=O)s3)c2cc1OC [GSK237701A] — the same, 100%
- Nc1ncnc2occ(-c3ccc(NC(=O)Nc4cc(C(F)(F)F)ccc4F)cc3)c12 [GW770249X] — the same, 100%
- NS(=O)(=O)c1ccc(N/N=C2\C(=O)Nc3ccc(C(=O)NCCc4c[nH]cn4)cc32)cc1 [GW300660X] — the same, 100%
